In the library only some 1.3% were active in any assay of this set; here they are far more common.
NFkB transloc inh = inhibitors of IL-1B driven NFkB p65 nuclear import, primary screen, imaging, HUVEC, IL-1B stimulus, high-content imaging; HUVEC IL-1B NFkB p65 nuclear translocation imaging; inhibition, % at 2 µM; 94,000 compounds, 0.43% hits;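 active = inhibition above about 30% together with a positive call from visual inspection of the well image, limit read from the data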;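 note: nuclear over cytoplasmic p65 intensity ratio measured by imaging; 0% = IL-1B stimulated DMSO wells and 100% = unstimulated DMSO wells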
HUVEC tox IL1B = cytotoxicity in IL-1B stimulated HUVEC, primary screen, cytotoxicity control for IL-1B NFkB translocation project, imaging, Hoechst nuclear count, IL-1B stimulus | HUVEC cell count loss | cell count reduction, % at 2 µM | 94,000 compounds, 0.41% hits;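 active = cell count reduction more than 3 SD above the screen-wide mean, cut at about 70% in these data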;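 note: normalized per plate to untreated control cells as the no-loss baseline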
NFkB transloc pot = enhancers of NFkB p65 translocation in HUVEC – imaging, IL-1B stimulus, high-content imaging, primary screen | HUVEC IL-1B NFkB p65 nuclear translocation imaging | activation, % at 2 µM | 94,000 compounds, 0.3% hits | AID 819, 2007;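 active = activation above 40%, about the mean plus 3 SD, also judged a hit on visual image review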;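 note: percent activation is computed from the nuclear over cytoplasmic p65 intensity ratio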
INS promoter inh = inhibitors of insulin promoter-driven GFP, primary screen, imaging, TRM-6 cells (human fetal islet line), eGFP reporter, cell count | 130,000 compounds, 0.9% hits | AID 1273, 2008 | inhibition, % at 2 µM | reporter expression induced with tamoxifen;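 active = inhibition above the mean plus 3 SD, with well images judged a real hit on visual review, cut at about 60% in these data, passing the limit was not always enough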
An asterisk follows results filed as active; i = inactive; . = no result given.

SMILES | NFkB transloc inh | HUVEC tox IL1B | NFkB transloc pot | INS promoter inh
COc1cc(/C=N/NC(=O)CSCc2ccc([N+](=O)[O-])cc2)cc(OC)c1OC | -10 | 89* | 10 | 6
COc1cc2c(cc1OC)-c1cc(OCc3ccccc3Cl)nc(=O)n1CC2 | -6 | -1 | 6 | 66*
CCOc1nc(N2CCOCC2)nc(N2CCOCC2)n1 | . | . | . | 59
Cc1ccc(Nc2nnns2)cc1 | 38* | -14 | -38 | 18
O=C(/C=C/c1ccccc1)OCCCN=C1NS(=O)(=O)c2ccccc21 | . | . | . | 42
CCOC(=O)N1CCN(C(=O)C2c3cc(OC)c(OC)cc3C(=O)N3CCc4ccccc4C23)CC1 (stereo unspecified) | 8 | -13 | -8 | 80*
COCCCn1cnc2c(c1=O)c1nc3ccccc3nc1n2-c1ccccc1 | 2 | -43 | -2 | 91*
COc1cccc(CC(=O)N2CCN(c3ccccc3[N+](=O)[O-])CC2)c1 | . | . | . | -83
Cc1ccc(NC(=O)CC(O)(C(F)(F)F)C(F)(F)F)cc1 | 0 | -28 | 0 | 77*
CCc1nc2scc(-c3cccs3)c2c(=O)o1 | 45* | 8 | -45 | 69
O=C(NCc1ccccc1)C1CCCN(S(=O)(=O)c2cccc3nonc23)C1 (stereo unspecified) | . | . | . | -67
O=C(Nc1ccc2c(c1)OCCO2)N1CCN(Cc2ccccc2)CC1 | . | . | . | 33
Cc1cc(N(CCO)CCO)nc(-n2nc(C)cc2C)n1 | -5 | -9 | 5 | 13
CCNC(=O)c1c(NC(=O)C2COc3ccccc3O2)sc2c1CCCC2 (stereo unspecified) | -4 | 12 | 4 | -27
Cc1noc(NS(=O)(=O)c2ccc(NC(=O)CSc3nc4ccccc4s3)cc2)c1C | -32 | 74* | 32 | -20
CSc1cccc(NC(=O)COc2cccc3ccccc23)c1 | -8 | -20 | 8 | 73*
CCc1c(C(=O)N2CCOCC2)csc1C | 98* | 91* | -98 | -217
C/C=C/CSc1nc2c(c(=O)[nH]c(=O)n2C)n1CCC | -2 | -24 | 2 | 82*
COc1ccc(CCN2C(=S)NC3CC2(C)Oc2ccc([N+](=O)[O-])cc23)cc1OC (stereo unspecified) | 2 | 2 | -2 | -32
O=C(O)CSC1=NC(=Nc2ccc(Cl)cc2)C2(CCCCC2)N1c1cccc(C(=O)O)c1 | . | . | . | 26
C=CCn1c2ccccc2c2nnc(SCC(=O)Nc3c(C)n(C)n(-c4ccccc4)c3=O)nc21 | -9 | -24 | 9 | -64
Cc1cc(C(=O)OCC(=O)N2CCCC2)c2ccccc2n1 | 3 | 10 | -3 | 34
Cc1[nH][nH]c(=O)c1N=Nc1ccccc1C#N | . | . | . | 36
COc1cccc(C(=O)Nc2nc(-c3ccncc3)cs2)c1 | . | . | . | 76*
O=C(N/N=C/c1cccc(C(F)(F)F)c1)c1cc2c(s1)-c1ccccc1CC2 | -1 | -29 | 1 | 37
SMILES | NFkB transloc inh | HUVEC tox IL1B | NFkB transloc pot | INS promoter inh
COc1ccc(S(=O)(=O)c2nnn(-c3ccccc3Cl)c2N)cc1 | . | . | . | 73*
O=C(COc1ccc(-c2ccccc2)cc1)N1CCCC1 | . | . | . | 26
O=C(c1ccc2ccccc2c1)N1CCN(c2ccc([N+](=O)[O-])c(N3CCOCC3)c2)CC1 | -45 | -33 | 45* | 9
O=C(O)/C=C/c1ccccc1Oc1ccc(Cl)cc1Cl | . | . | . | -173
Cc1ccc(Nc2cc(C)nn2-c2nc(C)cc(=O)[nH]2)cc1 | 78* | 14 | -78 | 19
Cc1ccc(/C=C/C(=O)O)cc1S(=O)(=O)N(CCO)CCO | . | . | . | 7
CC1(C)CC(NC(=O)CC2CCCCC2)CC(C)(C)N1 | -6 | -11 | 6 | 82*
CCCn1c(=O)c2ccccc2n2c(SCCOc3ccc(OC)cc3)nnc12 | . | . | . | -26
CCC(C)(NC(=O)CNC(C)=O)C(=O)NC1CCCCC1 (stereo unspecified) | -10 | -28 | 9 | 69*
c1ccc2[nH]c(-c3cscn3)nc2c1 | . | . | . | 67*
O=C1OC(N2CCN(C/C=C/c3ccccc3)CC2)c2ccccc21 (stereo unspecified) | 5 | -24 | -5 | 83*
COc1ccc(OC)c2[nH]c(=O)c(CCNC(=O)C(C)C)cc12 | 25 | -20 | -25 | .
COc1ccc(OC(=O)CCCN2C(=O)c3ccccc3C2=O)cc1 | -6 | 86* | 6 | -6
N#CCC(=O)N/N=C/c1cc([N+](=O)[O-])ccc1N1CCOCC1 | . | . | . | -42
COC(=O)c1cc(C(=O)OC)cc(-n2c(C)cc(C(=O)COC(=O)CNS(=O)(=O)c3ccc(C)cc3)c2C)c1 | . | . | . | -13
c1nc(NC2CCCCC2)c2[nH]cnc2n1 | . | . | . | -21
Cc1[nH]c2ccc(F)cc2c1CCN(Cc1cccnc1)C(=S)Nc1cccc(F)c1 | . | . | . | -89
CCOC(=O)/C(=C/c1ccc(Cl)cc1)NC(=O)c1ccco1 | . | . | . | -9
CCN(CC)S(=O)(=O)c1ccc(C(=O)NCc2ccc3c(c2)OCO3)cc1 | . | . | . | 79*
CC(C)CC(=O)NC1(C(F)(F)F)C(=O)N(Cc2ccccc2)C2=C1C(=O)CC(C)(C)C2 (stereo unspecified) | 33* | -38 | -33 | -49
CN1CCN(c2ccc([N+](=O)[O-])cc2/C=N/NC(=O)c2ccc(F)cc2)CC1 | 30* | 12 | -30 | 27
O=C(CN1CCN(c2ccccc2O)CC1)NC(=O)NC1CCCC1 | . | . | . | 33
COCCN(C(=O)CC1C(=O)NCCN1CC(c1ccccc1)c1ccccc1)C(C)C (stereo unspecified) | . | . | . | -35
COc1ccc2ccccc2c1CN1CCN(Cc2ccccc2)CC1 | 6 | -4 | -6 | 78*
Cc1cc(Oc2ccc(C#N)cc2)nc(N2CCOCC2)n1 | 37* | -16 | -37 | 51
SMILES | NFkB transloc inh | HUVEC tox IL1B | NFkB transloc pot | INS promoter inh
COc1cc2c(cc1OC)CN(CC(=O)NC(=O)NC1CCCCC1)CC2 | . | . | . | 47
Cc1nc2ccc(NC(=O)N3CCSCC3)cc2nc1C | -14 | -13 | 14 | 77*
CC(=O)Nc1ccc(C(=O)OCC(=O)NC2CCCCCCC2)cc1 | . | . | . | 0
COc1ccccc1N1C(=O)c2ccccc2NC1c1ccncc1 (stereo unspecified) | -4 | -34 | 4 | 18
CCCn1c(Sc2nc3c(c(=O)[nH]c(=O)n3C)n2CCC)nc2c1c(=O)[nH]c(=O)n2C | -6 | -35 | 6 | -30
O=C(Nc1cccs1)Nc1ccc(F)cc1F | . | . | . | 63
O=C(Nc1cccs1)Nc1ccc(Br)cc1F | . | . | . | 70*
CCCCCCCCCCCCCCCC[n+]1ccc(/C=N/O)cc1 | . | . | . | -135
S=C(Nc1ccccc1Cl)NC1CCCCCC1 | . | . | . | 12
CCOC(=O)Nc1ccc2c(c1)N(C(=O)CCN1CCN(CCO)CC1)c1ccccc1S2 | 1 | 22 | -1 | 89*
Cc1c(NC(=O)c2ccc(F)cc2)c(=O)n(-c2ccccc2)n1C | 11 | -1 | -11 | .
COc1cc(NC(=O)c2cccs2)c(C(=O)OCC(=O)NC(C)c2ccccc2)cc1OC (stereo unspecified) | 6 | -5 | -6 | 70*
CCOc1ccc(Br)cc1CC(=O)O | -4 | -14 | 5 | 81*
COc1ccc(NC(=O)c2ccco2)cc1NC(=O)c1ccc(C)cc1 | -23 | -29 | 23 | -64
